The source of these data is ChEMBL document CHEMBL4513216, “Probing the Open Global Health Chemical Diversity Library for Multistage-Active Starting Points for Next-Generation Antimalarials” (ACS Infect Dis, 2020).

Screen size: about 69,000 compounds; about 8,600 (12%) showed an effect of 50% or more. The entries come from a sample that favours strong results as a whole.

The subject of this assay is Plasmodium berghei. Briefly: Screen against P. berghei liver stage (PbLuc), transformed with Luciferase, at 10uM. It counts as functional, HepG2. Conditions: tested at 10 uM.
Regarding `Cc1nccc(C(=O)NC(COCC(C)C)c2ccco2)n1` (centres undefined), the INHIBITION turned out to be -19.4%.
Regarding `Cc1cc(NCCn2cccn2)n2ncnc2n1`, the INHIBITION is -38.8%.
Regarding `O=C(Nc1ccc2c(c1)OCO2)N1CCN(CCn2cccn2)CC1`, the INHIBITION is 42.8%.
In the case of `CC(C)CN1CC2(CCN(C(=O)C3CSC(C)(C)C(=O)N3)CC2)CC1=O` (centres undefined), the INHIBITION is 12%.
Regarding `O=C(NCCc1cccs1)[C@H]1CO[C@H]2CCN(C3CCC3)C[C@H]2C1`, the INHIBITION was 62%.
On to `CCO[C@H]1C[C@@H](O)C12CCN(C(=O)CC(F)(F)F)CC2`, for which the INHIBITION was found to be 90.2%.
As for `CC(C)(C)CC(NC(=O)N1CCC(C(N)=O)CC1)C(F)(F)F` (centres undefined), the INHIBITION was -50.7%.
Next, `CC(CC#N)N(C)Cc1ccccc1Cl` (centres undefined): 38.5%.
As for `Cc1cccc(NC2CCc3c2[nH]c(=O)n(C2CCCCC2)c3=O)c1C` (centres undefined), the INHIBITION came out at 84%.
On to `O=C(c1cccnc1)N1C[C@H]2CC[C@@H](C1)N(Cc1cc(F)ccc1F)C2`, for which the INHIBITION is on record as 19.2%.
In the case of `CC(C)N(CCCNC(=O)C1CCCN(C(N)=O)C1)S(C)(=O)=O` (centres undefined), the INHIBITION was determined as 36.5%.
Take `CC1=N[C@@]2(CC[C@@H]3CN(S(=O)(=O)N(C)C)C[C@@H]32)C(=O)N1CC(C)C`: the INHIBITION is given as 7.96%.
Next, `O=S1(=O)C[C@@H]2[C@H](C1)N(Cc1cc(Cl)cc(Cl)c1)CCN2CC1CC1`: 25.4%; `CC(C)C(Sc1cccs1)C(=O)NCc1cccnc1` (centres undefined): 18.4%.
For the molecule `C=C(C)CN1CCCC(CNS(C)(=O)=O)C1` (centres undefined), the INHIBITION came out at 12%.
As for `COc1ccc(CN2CC[C@H](c3nc4cccc(C(N)=O)c4[nH]3)C2)cc1`, the INHIBITION is recorded as 22.3%.
With `COCCCN1CCc2cncnc2C1`, the INHIBITION is recorded as 40.3%.
Take `CC(C)c1nc(CN(CC(N)=O)C(C)C)cs1`: the INHIBITION worked out at 31.8%.
As to `Cc1ccc(F)cc1S(=O)(=O)NCc1[nH]ncc1Br`, the INHIBITION came out at 1.62%.
Regarding `Cc1nnc(CN(Cc2ccco2)Cc2cccc3c2OCO3)n1C`, the INHIBITION is reported as -16.4%.
Next, `O=C(CCn1cccn1)N1CCSCC1`: 4.55%.
For `CC[C@@H]1N(CC2CC2)CCC[C@]12CCC(=O)N2CCOC`, the INHIBITION was 4.2%.
For `Cc1ccc(CN2Cc3c(cnn3C)C(COCC3CC3)C2)s1` (centres undefined), the INHIBITION is on record as 65.6%.
For the molecule `c1ccc2c(N3CCCC3Cn3cccn3)ncnc2c1` (centres undefined), the INHIBITION was 76.9%.
Turning to `CN(C)CC(C)(C)Cn1cnc(-c2ccccc2)c1-c1cccc(O)c1`, the INHIBITION came out at -39.3%.
Next, `Cc1ocnc1C(=O)Nc1ccc(-c2nnc(N(C)C)o2)cc1`: -128%.
`Cc1ccc(S(=O)(=O)NC(=O)CCC(F)(F)F)cc1N(C)C`: the INHIBITION is on record as 13.139%.
`CCN(CC1CCCO1)C(=O)Nc1cc(C(N)=O)ccc1OC` (centres undefined): the INHIBITION is given as 2.3%.
Consider `c1cncc(N2CCCn3nnc(CN4CCOCC4)c3C2)c1`, for which the INHIBITION worked out at 7.67%.
The same measure for `O=C(CN1CCOCC1)N1CCC2(CCCN(C3CCOCC3)C2=O)C1` (centres undefined): -9.02%; for `CC(CNC(=O)CCn1cncn1)N1CCc2ccccc21` (centres undefined): -7.7%; for `CC(C)c1noc(CS(=O)(=O)CC(=O)NCCOc2ccccc2)n1`: 61.5%.
The same measure for `CN(C)C(=O)CN1CCC2(CCN(C(=O)N3CCCC3)CC2)C1=O`: 54.3%.
Turning to `CN1C[C@H](O)[C@]2(CCN(Cc3ccc(F)c(F)c3)C2)S1(=O)=O`, the INHIBITION came out at 54%.
